Values joined by “and” are separate entries in the source; they are usually repeats but may differ in a detail not shown here. Equal values may be shown once. About 2,000 (36%) of roughly 5,500 compounds were called active. Not shown: some 18% with an inconclusive outcome. Rule as the data show it: active = normalized growth mostly below about 0.91 (no sharp cut-off); inconclusive = no clear call, values can overlap the other calls; inactive = mostly above about 0.92. The list shows a part of the results.
Assay: chemical genetic growth profiling, strain panel (AID 1159580);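 also: tested at 20 µM; growth read once vehicle control cultures reached saturation at 30 °C; 1 = growth at the plate median or of vehicle wells; lower values mean less growth of the strain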
Conditions: S. cerevisiae deletion strains, growth OD

Measured: normalized growth

CNC(C)C(O)c1ccccc1 (stereo not drawn)
inactive: locus YAL013W, strain DEP1, hits give low values 1 | locus YAL021C, strain ccr4, hits give low values 1.02 | locus YAL026C, strain drs2, hits give low values 0.997 | locus YAL030W, strain snc1, hits give low values 1.01 | locus YBL061C, strain skt5, hits give low values 1 | locus YBR009C, strain hhf1, hits give low values 0.993 | locus YBR021W, strain FUR4, hits give low values 1.01 | locus YBR023C, strain chs3, hits give low values 1.01 | locus YBR171W, strain sec66, hits give low values 1.02 | locus YBR229C, strain ROT2, hits give low values 1 | locus YBR231C, strain swc5, hits give low values 1.02 | locus YBR279W, strain paf1, hits give low values 1.01 | locus YCL011C, strain gbp2, hits give low values 1.01 | locus YCL016C, strain dcc1, hits give low values 1 | locus YCL029C, strain bik1, hits give low values 1.02 | locus YCL061C, strain MRC1, hits give low values 1.02 | locus YCL069W, strain vba3, hits give low values 1.02 | locus YCR088W, strain abp1, hits give low values 1.02 | locus YDL005C, strain med2, hits give low values 1.02 | locus YDL035C, strain GPR1, hits give low values 1.01 | locus YDL040C, strain nat1, hits give low values 1.01 | locus YDL074C, strain BRE1, hits give low values 1.02 | locus YDL101C, strain DUN1, hits give low values 1 | locus YDL134C, strain PPH21, hits give low values 1.01 | locus YDL185W, strain tfp1, hits give low values 1.01 | locus YDL192W, strain arf1, hits give low values 1.03 | locus YDR001C, strain nth1, hits give low values 1.01 | locus YDR069C, strain doa4, hits give low values 1.02 | locus YDR101C, strain arx1, hits give low values 1.03 | locus YDR137W, strain rgp1, hits give low values 1.03 | locus YDR150W, strain NUM1, hits give low values 1 | locus YDR159W, strain sac3, hits give low values 0.99 | locus YDR162C, strain NBP2, hits give low values 1 | locus YDR195W, strain ref2 0.995 | locus YDR297W, strain sur2, hits give low values 1.01 | locus YDR318W, strain mcm21, hits give low values 1.02 | locus YDR334W, strain swr1, hits give low values 1.02 | locus YDR335W, strain msn5, hits give low values 1.01 | locus YDR388W, hits give low values 1.02 | locus YDR392W, strain spt3, hits give low values 1 | locus YDR502C, strain sam2, hits give low values 1.02 | locus YEL003W, strain gim4, hits give low values 1.02 | locus YEL037C, strain rad23, hits give low values 1.01 | locus YEL061C, strain CIN8 (second series), hits give low values 1.02 | locus YEL061C, strain CIN8, hits give low values 1 | locus YER015W, strain faa2, hits give low values 1.02 | locus YER016W, strain bim1, hits give low values 1.01 | locus YER110C, hits give low values 1.04 | locus YER111C, strain swi4, hits give low values 1.01 | locus YER155C, strain BEM2 (second series), hits give low values 1.02 | locus YER155C, strain BEM2, hits give low values 1 | locus YER167W, strain BCK2, hits give low values 1 | locus YFR010W, strain ubp6, hits give low values 1.03 | locus YGL078C, strain dbp3, hits give low values 1.03 | locus YGL086W, strain mad1, hits give low values 1 | locus YGL167C, strain pmr1, hits give low values 1.02 | locus YGL173C, strain kem1, hits give low values 1.01 | locus YGL227W, strain vid30, hits give low values 1.01 | locus YGL240W, strain doc1, hits give low values 1.04 | locus YGL248W, strain PDE1, hits give low values 1.01 | locus YGL253W, strain hxk2, hits give low values 1.01 | locus YGR078C, strain PAC10, hits give low values 1.01 | locus YGR135W, strain pre9, hits give low values 1.03 | locus YGR252W, strain gcn5, hits give low values 1.01 | locus YHR013C, strain ard1, hits give low values 1.02 | locus YHR027C, strain rpn1, hits give low values 1.02 | locus YHR030C, strain SLT2, hits give low values 1 and 1.02 | locus YHR079C, strain IRE1 (second series), hits give low values 1.02 | locus YHR079C, strain IRE1, hits give low values 1.04 | locus YHR094C, strain hxt1, hits give low values 1.03 | locus YHR129C, strain ARP1, hits give low values 1 | locus YHR142W, strain chs7, hits give low values 1.02 | locus YHR200W, strain rpn10, hits give low values 1.02 | locus YIL066C, strain RNR3, hits give low values 1 | locus YIL073C, strain SPO22, hits give low values 1.06 | locus YIL125W, strain kgd1, hits give low values 1.02 | locus YIR030C, strain dcg1, hits give low values 1.02 | locus YJL092W, strain hpr5, hits give low values 1.01 | locus YJL095W, strain BCK1 (second series), hits give low values 1.01 | locus YJL095W, strain BCK1, hits give low values 0.99 and 0.983 | locus YJL115W, strain asf1, hits give low values 1.03 | locus YJL129C, strain trk1, hits give low values 1.03 | locus YJL134W, strain LCB3, hits give low values 1 | locus YJL154C, strain vps35, hits give low values 1.01 | locus YJL164C, strain tpk1, hits give low values 1.01 | locus YJL166W, strain qcr8, hits give low values 1.03 | locus YJL168C, strain set2, hits give low values 1.02 | locus YJL187C, strain SWE1 (second series), hits give low values 1

Reference: PubChem BioAssay AID1159580 (chemical genetic matrix, 2015)
